Assay results reported in PubChem BioAssay AID651658 (Broad Institute, 2012).
“And” between values parts separate entries of the source, which are not always exact repeats. Identical values can stand only once. Screen size: about 340,000 compounds; about 5,100 (1.5%) were called active. The sample as a whole holds a higher share of actives than the screen did. A number with no mark means an inactive call.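 The calls were made as follows: active = mean Tm shift, scaled 0 neutral to 100 positive control, at about 1.3% or above, every replicate too (limit read from the data); inconclusive = no clear call, values can overlap the other calls; inactive = the rest.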

These compounds were tested against Fibroblast growth factor 22 (Homo sapiens) (UniProt Q9HCT0) (assay: binders of human FGF22 protein, primary screen, FGF22 synaptogenesis inhibitor project, biophysical, thermal shift, single point (AID 651658)). Details: recombinant FGF22 thermal shift, SYPRO orange fluorescence; at 9.99 µM; active compounds read high; percent of sucrose octasulfate shift, DMSO zero.
Sequence of Fibroblast growth factor 22 (Homo sapiens) (Q9HCT0 whole entry, looked up): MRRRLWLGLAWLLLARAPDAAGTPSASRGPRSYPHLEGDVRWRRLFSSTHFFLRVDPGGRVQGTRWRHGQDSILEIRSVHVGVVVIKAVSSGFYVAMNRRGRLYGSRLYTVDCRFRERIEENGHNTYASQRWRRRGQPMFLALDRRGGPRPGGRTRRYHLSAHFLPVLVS

Structure (SMILES)	activity (Tm shift, normalised)
CCCC1(C(=O)OC)NC(c2ccco2)C2C(=O)N(C)C(=O)C21 (centres undefined)	43.8% (active)
O=C(Cc1ccncc1)N[C@@H]1CC[C@H](CCn2cc(-c3ccccc3F)nn2)O[C@H]1CO	0.128%
C[C@@H]1CCCCO[C@@H](CN(C)S(=O)(=O)c2ccccc2)[C@H](C)CN([C@H](C)CO)C(=O)c2cc(NC(=O)Nc3ccc4c(c3)OCO4)ccc2O1	-0.98%
CN1c2ccc(-c3ccccc3F)cc2[C@@H]2[C@@H](CCN2C(=O)CN2CCOCC2)[C@H]1CO	-0.099%
COc1cccc(S(=O)(=O)N2C[C@@H](O)COC[C@H]3O[C@@H](CC(=O)N4CCOCC4)CC[C@@H]32)c1	-0.291%
CC=Cc1ccc2n(c1=O)C[C@@H]1[C@@H](CO)[C@H](C(=O)N(C)C)[C@H]2N1CCc1ccccc1 (mixture of isomers)	-0.034%
CN1c2ccc(C#Cc3cccnc3)cc2[C@H]2[C@H](CCN2S(=O)(=O)c2ccccc2)[C@@H]1CO	-0.293%
O=C(COC(=O)c1cc(-c2cccs2)nn1-c1ccccc1)Nc1cc([N+](=O)[O-])ccc1Cl	43.8% (active)
CN(C)C(=O)C[C@H]1C[C@@H]2c3cc(NC(=O)NC4CCCCC4)ccc3O[C@@H]2[C@@H](CO)O1	-7.03%
Cn1c(SCC(=O)Nc2nccs2)nnc1-c1cccnc1	-0.089%
O=C(COc1ccc([N+](=O)[O-])cc1)Nc1cccc(C(=O)Nc2ccccc2C(=O)O)c1	1.4% (active)
CCC(=O)N(C)C[C@H]1Oc2ncc(C#CC(C)C)cc2C(=O)N([C@@H](C)CO)C[C@H]1C	0.017%
COc1cccc(NC(=O)N2[C@@H]3CNC[C@H]2C3c2ccc(-c3ccncc3)cc2)c1 (some centres undefined)	0.042% and -0.443%
Cc1ccc(NC(=O)c2cccnc2C(=O)Nc2ccc(C)cc2)cc1	0.363%
Cc1ccccc1S(=O)(=O)N1C[C@@H]2N[C@H](C1)C2c1ccc(-c2cccc(C(=O)N(C)C)c2)cc1 (some centres undefined)	0.138%
CC(OC(=O)CCCc1c[nH]c2ccccc12)C(=O)Nc1ccc(S(N)(=O)=O)cc1 (centres undefined)	-0.822%
Cc1nn(-c2ccccc2)c(C)c1NC(=O)COC(=O)c1cc(Cl)ccc1O	-0.058%
CCNC(=O)C1(C)CCCN(C(=O)c2ccc3ccccc3n2)C1 (centres undefined)	-0.027%
CCCNC(=O)Nc1ccc2c(c1)OC[C@@H](C)N(CCC)C[C@H](C)[C@@H](OC)CN(C)C2=O	0.109%
Cc1ccc(S(=O)(=O)N(Cc2ccccc2)c2ccccn2)cc1[N+](=O)[O-]	-0.192%
Cc1ccn2c(=O)c(NC(=O)c3cccc4ccccc34)c(C)nc2c1	-0.089%
COc1cccc(-c2ccc3c(c2)[C@@H]2[C@@H](CCN2S(=O)(=O)C2=NC(C)C=N2)[C@@H](CO)N3C)c1 (some centres undefined)	-0.294%
COCC(=O)N1[C@@H](CO)[C@H](c2ccccc2)C12CN(C(=O)NC1CCCCC1)C2	0.045%
CC(=O)Oc1ccc2c(=O)oc(-c3ccc([N+](=O)[O-])cc3)nc2c1	-0.034%
CC(C)Oc1ccccc1C(=O)NC(CO)C(=O)O (centres undefined)	42.8%

Structure (SMILES)	activity (Tm shift, normalised)
Cc1ccc(CN2CCN(/N=C/c3cccnc3)CC2)c(C)c1	0.311%
COc1cccc(S(=O)(=O)N2CCC3(CC2)CN[C@H](CO)c2c3c3ccc(OC)cc3n2C)c1	0.197%
Brc1cc(/C=N/n2cnnc2)oc1Br	-0.235%
O=C(CSc1ccc(-c2ccccc2)nn1)NCC1CCCO1 (centres undefined)	-0.177%
N#C[C@@H]1[C@@H](c2ccc(-c3cccnc3)cc2)[C@H](CO)N1C(=O)Nc1ccc(F)cc1	0.238%
CN1c2ccc(-c3cccc(C#N)c3)cc2[C@@H]2[C@@H](CCN2C(=O)C2CCC2)[C@@H]1CO	-0.466%
C[C@H](CO)N1C[C@H](C)[C@@H](CN(C)C(=O)C2CCCCC2)Oc2cc(C3=CCCC3)ccc2S1(=O)=O	0.195%
O=C(CCSc1ccccc1)N1CCN(c2ccccc2F)CC1	0.121%
CCc1nnc(NC(=O)c2cccc(S(=O)(=O)N(C)c3ccc(OC)cc3)c2)s1	0.249%
CCc1nnc(NS(=O)(=O)c2ccc(NC(=S)NC(=O)c3cccs3)cc2)s1	0.364%
O=S(=O)(N[C@@H]1CC[C@H](CCn2cc(-c3ccccc3F)nn2)O[C@H]1CO)c1ccc(F)cc1	0.086%
Cc1noc(C)c1S(=O)(=O)N(C)C[C@@H]1Oc2ccc(NC(=O)Cn3cnnn3)cc2CC(=O)N([C@@H](C)CO)C[C@@H]1C	-0.13%
Cc1nnc(SC(C(=O)Nc2cc(Cl)cc(Cl)c2)c2ccccc2)[nH]c1=O (centres undefined)	1.39% (active)
Cc1ccccc1NC(=O)Cc1nc(COC(=O)CNC(=O)c2ccc(Cl)cc2Cl)cs1	0.003%
O=C(Cn1c(N2CCN(C/C=C/c3ccccc3)CC2)nc2ccccc21)c1ccccc1	44% (active)
Cc1ccc(S(=O)(=O)N(C)C)cc1NC(=O)c1n[nH]c(=O)c2ccccc12	-0.104%
CC=Cc1ccc2n(c1=O)C[C@@H]1[C@@H](CO)[C@H](C(=O)N[C@H](C)c3ccccc3)N(C(=O)c3cnccn3)[C@H]21 (mixture of isomers)	-0.323%
COc1cc(C(=O)NCc2ccncc2)cc(Br)c1OCc1ccccc1	-0.2%
Cc1ccccc1-c1cnc2c(c1)C(=O)N([C@H](C)CO)C[C@@H](C)[C@H](CN(C)C(=O)c1cccnc1)O2	0.163%
Oc1ccc(-c2nnc(Nc3ccccc3)c3ccccc23)cc1	0.298%
C[C@@H]1CCCCO[C@H](CN(C)C(=O)NC2CCCCC2)[C@H](C)CN([C@H](C)CO)C(=O)c2cc(NC(=O)c3ccncc3)ccc2O1	0.182%
Cc1ccc(S(=O)(=O)N(C)C[C@@H]2Oc3c(NC(=O)C4CC4)cccc3C(=O)N([C@H](C)CO)C[C@@H]2C)cc1	0.051%
CC(NC(=O)Nc1ccc2c(c1)OCO2)c1ccncc1 (centres undefined)	0.039%
O=C(Oc1ccc(C(=S)N2CCOCC2)cc1)c1ccc(F)cc1	-0.154%
Cc1cccc(-n2cnc(C(=O)NNC(=S)Nc3ccccc3)c2)n1	0.832%

Structure (SMILES)	activity (Tm shift, normalised)
COC(=O)C[C@@H]1CC[C@H]2[C@H](COc3ccc(NC(=O)c4cccs4)cc3C(=O)N2C)O1	-0.323%
CC(C)NC(=O)N1[C@@H]2c3ccc(-c4ccc(F)cc4)c(=O)n3C[C@@H]2[C@@H](CO)[C@@H]1C(=O)N1CCOCC1	-0.32%
CCN(CC)C(=O)C(=O)Nc1cccc(Br)c1	43.2% (active)
C[C@H](CO)N1C[C@H](C)[C@@H](CN(C)C)Oc2ccc(N(C)C)cc2C1=O	1.41% (active)
COc1ccc(NC(=O)O[C@@H](c2ccc(OCCO)cc2)[C@@H](C)CCO)cc1	-1.48%
COc1ccc2c3c(n(C)c2c1)[C@H](CO)N(C(C)=O)CC31CCN(Cc2cccnc2)CC1	-0.052%
O=C1/C(=C/c2ccc3c(c2)OCO3)CCC/C1=C\c1ccc2c(c1)OCO2	26.1% (active)
Cn1c2c(c(=O)n(C)c1=O)C(c1cccc(F)c1)C(C#N)=C(N)O2 (centres undefined)	-0.167%
O=[N+]([O-])c1cc2ccccc2nc1-c1ccccc1	42.3%
COc1ccc(-n2c(C)cc(C(=O)COC(=O)c3cc(OC)c(OC)cc3NC(=O)c3cccs3)c2C)cc1	43.4% (active)
Cc1cc(C(=O)COC(=O)C2CC2)c(C)n1-c1ccc(F)cc1	0.711%
COc1ccc(C[C@@H]2CCc3cnnn3COC[C@H](c3ccccc3)NC2=O)cc1	0.006%
COC(=O)Cc1c(-c2[nH]c3ccccc3c2CC(=O)OC)[nH]c2ccccc12	-0.112%
CC(=O)N1c2ccc(S(=O)(=O)N3CCC(C(=O)NCc4ccc(F)cc4)CC3)cc2CC1C (centres undefined)	1.48% (active)
CNC(=O)C[C@H]1C(=O)N(c2ccc(OC)cc2)C[C@@H]1Cc1ccccc1	43.3% (active)
CN(C)CC(=O)N1CCCCN2[C@@H](CO)[C@H](c3ccc(-c4cccnc4)cc3)[C@@H]2C1	0.193%
Cc1ccc(C(=O)NNC(=O)c2ccc3c(c2)OCCO3)cc1	-0.233%
Cn1c(=O)c2cc(S(=O)(=O)NCCC(=O)Nc3ccc(F)cc3F)ccc2n(C)c1=O	43.3% (active)
O=C(C1CCOCC1)N1CC2(C1)[C@H](c1ccccc1)[C@H](CO)N2Cc1ccc(Cl)cc1	-0.232%
Cc1ccc(S(=O)(=O)N2CCN(C(=O)COC(=O)c3c(C)noc3C)CC2)c(C)c1	-0.319%
CCNC(=O)Nc1ccc2c(c1)C(=O)N(C)[C@@H]1CC[C@H](CC(=O)NC3CCCCC3)O[C@H]1CO2	-0.109%
Cc1c(-c2ccccc2)n[nH]c1C(=O)N=Nc1c(O)[nH]c2ccccc12	0.025%
Cc1ccc(NC(=O)CN(C)CC(=O)Nc2cccc(F)c2)cc1[N+](=O)[O-]	43.3% (active)
O=C(NN1C(=O)C2C3C=CC(O3)C2C1=O)c1ccncc1 (centres undefined)	0.125%
